To fix the notation:
B1: PhoQ; a variant is named by its letters at X, in order, P23837 (parent)
chain: MKKLLRLFFPLSLRVRFLLATAAVVLVLSLAYGMVALIGYSVSFDKTTFRLLRGESNLFYTLAKWENNKLHVELPENIDKQSPTMTLIYDENGQLLWAQRDVPWLMKMIQPDWLKSNGFHEIEADVNDTSLLLSGDHSIQQQLQEVREDDDDAEMTHSVAVNVYPATSRMPKLTIVVVDTIPVELKSSYMVWSWFIYVLSANLLLVIPLLWVAAWWSLRPIEALAKEVRELEEHNRELLNPATTRELTSLVRNLNRLLKSERERYDKYRTTLTDLTHSLKTPLXXLQXXLRSLRSEKMSVSDAEPVMLEQISRISQQIGYYLHRASMRGGTLLSRELHPVAPLLDNLTSALNKVYQRKGVNISLDISPEISFVGEQNDFVEVMGNVLDNACKYCLEFVEISARQTDEHLYIVVEDDGPGIPLSKREVIFDRGQRVDTLRPGQGVGLAVAREITEQYEGKIVAGESMLGGARMEVIFGRQHSAPKDE

The full ranking holds about 140,000 sequences; the median of “enrichment ratio after two sorts for PhoP signalling” is about 0, and the highest 2% start at about 11. The full list was thinned out, with the highest values kept by preference. A value given as a limit tells only on which side of the number the result lay.

In the assay the parent is B1. The assay can be described thus: enrichment ratio after two sorts for PhoP signalling (ratio (wild type AVST 3.29)); higher = more functional. Conditions: with PhoP (E. coli).
RSQR: the enrichment ratio was no more than 0.25.

On to YMEV, for which the enrichment ratio was no more than 0.25.

As to GDIV, the enrichment ratio is 8.68.

Consider GDTV, for which the enrichment ratio was 13.7.

Take GDVM: the enrichment ratio stood at 28.9.

For GDTM, the enrichment ratio came out at 4.42.

As for LTVI, the enrichment ratio was no more than 0.25.

With TDVI, the enrichment ratio was 11.8.

Regarding GDYM, the enrichment ratio was no more than 0.25.

Regarding FDVI, the enrichment ratio is no more than 0.25.

Take GDDV: the enrichment ratio was no more than 0.25.

With GDVI, the enrichment ratio worked out at 20.

Take GDNY: the enrichment ratio was no more than 0.25.

For GDVA, the enrichment ratio was no more than 0.25.

For the variant INWI, the enrichment ratio was no more than 0.25.

On to VNRI, for which the enrichment ratio was no more than 0.25.

On to NHGQ, for which the enrichment ratio is no more than 0.25.

As for MSWY, the enrichment ratio came to 5.91.

For SPRG, the enrichment ratio is no more than 0.25.

Regarding PPYC, the enrichment ratio is no more than 0.25.

Take HEPW: the enrichment ratio was no more than 0.25.

With EAAS, the enrichment ratio was no more than 0.25.

On to SSWV, for which the enrichment ratio was 0.518.

Turning to SSAE, the enrichment ratio is 10.5.

Regarding SSIV, the enrichment ratio came to 14.2.

As for KSIV, the enrichment ratio was no more than 0.25.

As to SSII, the enrichment ratio worked out at 16.3.

As for SSID, the enrichment ratio was no more than 0.25.

For the variant SSYV, the enrichment ratio stood at 1.11.

Take KSII: the enrichment ratio is no more than 0.25.

As for SSAV, the enrichment ratio was found to be 12.9.

Turning to SSPV, the enrichment ratio was 1.03.

Consider SPAV, for which the enrichment ratio was no more than 0.25.

In the case of SSMV, the enrichment ratio amounted to 18.9.

As to EHMI, the enrichment ratio is no more than 0.25.

Turning to WWKN, the enrichment ratio is no more than 0.25.

In the case of YRIR, the enrichment ratio is no more than 0.25.

Consider HENW, for which the enrichment ratio was no more than 0.25.

In the case of GDFP, the enrichment ratio was no more than 0.25.

Take WFHL: the enrichment ratio is no more than 0.25.

Take EAAQ: the enrichment ratio was no more than 0.25.

Turning to NSIS, the enrichment ratio is no more than 0.25.

Consider SSMR, for which the enrichment ratio was no more than 0.25.

Consider ADIS, for which the enrichment ratio was no more than 0.25.

Take SSIM: the enrichment ratio worked out at 18.4.

For SSIS, the enrichment ratio amounted to 11.9.

SSMI: the enrichment ratio is 19.

As for SSMD, the enrichment ratio came out at 3.52.

Regarding KSIS, the enrichment ratio is no more than 0.25.

For the variant SSIE, the enrichment ratio was no more than 0.25.

For the variant AQIS, the enrichment ratio came out at 13.

With AQIV, the enrichment ratio turned out to be 9.59.

For SCIM, the enrichment ratio amounted to 3.17.

Take ASCT: the enrichment ratio came out at 11.1.

As to DRDN, the enrichment ratio is no more than 0.25.

On to ADGC, for which the enrichment ratio was no more than 0.25.

Turning to QENS, the enrichment ratio was no more than 0.25.

On to MSVE, for which the enrichment ratio is no more than 0.25.

Turning to VCLI, the enrichment ratio is 5.48.

Turning to TNQT, the enrichment ratio is 7.38.

On to SSMF, for which the enrichment ratio turned out to be 12.7.

For KSMF, the enrichment ratio is no more than 0.25.

Consider SQIS, for which the enrichment ratio amounted to 13.9.

SSIL: the enrichment ratio worked out at 12.3.

Turning to SSEL, the enrichment ratio is 0.485.

As to DPIS, the enrichment ratio is no more than 0.25.

With KSIL, the enrichment ratio was no more than 0.25.

On to SSHF, for which the enrichment ratio was no more than 0.25.

With SSMS, the enrichment ratio amounted to 11.7.

For the variant SQIV, the enrichment ratio was 5.01.

In the case of SSMG, the enrichment ratio amounted to 10.3.

In the case of SSMW, the enrichment ratio was no more than 0.25.

As for IRSG, the enrichment ratio is no more than 0.25.

For the variant FANW, the enrichment ratio is no more than 0.25.

For HNPM, the enrichment ratio is no more than 0.25.

Consider CVPS, for which the enrichment ratio is no more than 0.25.

With FSNW, the enrichment ratio was no more than 0.25.

Take APGD: the enrichment ratio was no more than 0.25.

Take SFDK: the enrichment ratio was no more than 0.25.

With MPYC, the enrichment ratio was no more than 0.25.

For the variant EQDL, the enrichment ratio is no more than 0.25.

With FSIM, the enrichment ratio was found to be 11.9.

As for FDIM, the enrichment ratio was no more than 0.25.

Consider STME, for which the enrichment ratio turned out to be 8.24.

As for SSME, the enrichment ratio is 16.6.

With SSIG, the enrichment ratio is 11.5.

Take SDII: the enrichment ratio is 11.7.

On to SYII, for which the enrichment ratio is no more than 0.25.

In the case of KSIM, the enrichment ratio is no more than 0.25.

Take KSME: the enrichment ratio was no more than 0.25.

KSIG: the enrichment ratio was no more than 0.25.

As to SCII, the enrichment ratio amounted to 5.01.

Take TSIG: the enrichment ratio is no more than 0.25.

With KAWR, the enrichment ratio was no more than 0.25.

Regarding KQKI, the enrichment ratio was no more than 0.25.

With TDSI, the enrichment ratio was 8.92.

As for PNEG, the enrichment ratio was no more than 0.25.

For the variant MIVG, the enrichment ratio is no more than 0.25.

On to NTPE, for which the enrichment ratio was no more than 0.25.

With KFFD, the enrichment ratio was no more than 0.25.

As to PYGG, the enrichment ratio is no more than 0.25.

Take PMVC: the enrichment ratio was no more than 0.25.

As to SQVQ, the enrichment ratio was 15.1.

As to STVQ, the enrichment ratio came to 12.

Regarding SLVQ, the enrichment ratio turned out to be 0.637.

Consider MEVQ, for which the enrichment ratio is no more than 0.25.

Turning to KYVQ, the enrichment ratio was no more than 0.25.

For NEVQ, the enrichment ratio was no more than 0.25.

Consider SEVQ, for which the enrichment ratio came out at 11.9.

As to SCVQ, the enrichment ratio worked out at 3.12.

In the case of YTVQ, the enrichment ratio is 0.393.

With ATVA, the enrichment ratio amounted to 1.05.

For ATVQ, the enrichment ratio stood at 13.9.

As to ATHP, the enrichment ratio was no more than 0.25.

On to NQCF, for which the enrichment ratio is no more than 0.25.

For the variant KRSQ, the enrichment ratio is no more than 0.25.

As to WTEW, the enrichment ratio was no more than 0.25.

With QAYY, the enrichment ratio stood at 10.3.

For the variant WESK, the enrichment ratio is no more than 0.25.

For QQNY, the enrichment ratio turned out to be 2.46.

With WMDF, the enrichment ratio was no more than 0.25.

Regarding ACYH, the enrichment ratio was no more than 0.25.

Take QTFW: the enrichment ratio was no more than 0.25.

For the variant GYDH, the enrichment ratio is no more than 0.25.

On to QCGH, for which the enrichment ratio stood at 24.2.

Consider QCNH, for which the enrichment ratio is no more than 0.25.

For QCDH, the enrichment ratio turned out to be 18.8.

On to QCCA, for which the enrichment ratio is no more than 0.25.

QCTH: the enrichment ratio is no more than 0.25.

As to EMTV, the enrichment ratio was no more than 0.25.

As for PVLS, the enrichment ratio was no more than 0.25.

On to KFLE, for which the enrichment ratio was no more than 0.25.

As to KSER, the enrichment ratio is no more than 0.25.

With MSLC, the enrichment ratio is 11.7.

FSLC: the enrichment ratio amounted to 12.4.

QGLC: the enrichment ratio was 15.9.

FFLC: the enrichment ratio is no more than 0.25.

Take QFLC: the enrichment ratio was no more than 0.25.

Consider SSLC, for which the enrichment ratio turned out to be 15.2.

Regarding SILC, the enrichment ratio was 8.13.

With FPLC, the enrichment ratio was no more than 0.25.

On to MSTS, for which the enrichment ratio came out at 0.73.

In the case of FQLC, the enrichment ratio was determined as 2.14.

Consider QPLC, for which the enrichment ratio was no more than 0.25.

Turning to SYLC, the enrichment ratio stood at 0.631.

As for EGVI, the enrichment ratio was no more than 0.25.

In the case of VVAR, the enrichment ratio is no more than 0.25.

Consider WYHC, for which the enrichment ratio was no more than 0.25.

Consider SWDN, for which the enrichment ratio was no more than 0.25.

Regarding MGQS, the enrichment ratio is no more than 0.25.

For LWFG, the enrichment ratio was no more than 0.25.

Consider HKKG, for which the enrichment ratio is no more than 0.25.

Turning to RSIL, the enrichment ratio is no more than 0.25.

YKDC: the enrichment ratio is no more than 0.25.

In the case of IGWW, the enrichment ratio is no more than 0.25.

The record behind these values is a collection of fitness landscapes (doi:10.1126/science.1257360).
